High-throughput results deposited in PubChem by Broad Institute.
An excerpt weighted towards active compounds, which were near 4% of everything screened.
DENV2 CPE rescue: inhibitors of DENV2 cytopathic effect | CPE inhibition, % at 9.99 µM | 350,000 compounds, 1.7% hits | DENV2-infected cells, cytopathic effect rescue, plate reader; in the data active = CPE inhibition above about 20%, passing the limit was not always enough; inconclusive = no clear call, values can overlap the other calls; tested in BHK-21 cells
ERAP1 HTS inh: blocks human ERAP1 aminopeptidase activity; 340,000 compounds, 0.15% hits; recombinant ERAP1, Leu-AMC fluorescence, 60 min; inhibition, % at 10.7 µM;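 active = mean replicate inhibition of at least 30%, or all replicates individually reaching that 30% level; inactive = mean below 30% and not every replicate reaching it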
AF4-AF9 inh: blocks AF4 peptide binding to human AF9 | 350,000 compounds, 0.47% hits | AlphaScreen, biotin-AF4 peptide binding to FLAG-AF9 | inhibition, % at 10 µM | AID 651704;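 active = every replicate reaching a set inhibition limit, whatever the replicate mean, cut at about 25% in these data; inconclusive = mean inhibition reaches that limit but some replicates miss it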
FGF22 binding: FGF22 (human) thermal shift binding; Q9HCT0; recombinant FGF22 thermal shift, SYPRO orange fluorescence; percent of sucrose octasulfate shift, DMSO zero; activity (Tm shift, normalised), % at 9.99 µM; 340,000 compounds, 1.5% hits;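 active = mean Tm shift, scaled 0 neutral to 100 positive control, at about 1.3% or above, every replicate too, limit read from the data; inconclusive = no clear call, values can overlap the other calls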
Target sequence (Q9HCT0 whole entry, looked up): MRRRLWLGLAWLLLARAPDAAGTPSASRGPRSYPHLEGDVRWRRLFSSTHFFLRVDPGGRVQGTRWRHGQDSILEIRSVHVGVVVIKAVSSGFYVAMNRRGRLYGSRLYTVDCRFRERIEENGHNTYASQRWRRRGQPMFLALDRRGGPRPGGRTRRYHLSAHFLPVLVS
RAD52 anneal inh: blocks human RAD52 DNA annealing; 360,000 compounds, 0.46% hits; inhibition, % at 18.7 µM; recombinant RAD52 DNA annealing, FRET fluorescence; P43351; AID 651710;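 active = every replicate showing at least 50% inhibition; inconclusive = mean inhibition at least 50% but not in every replicate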
Target sequence (P43351 whole entry, looked up): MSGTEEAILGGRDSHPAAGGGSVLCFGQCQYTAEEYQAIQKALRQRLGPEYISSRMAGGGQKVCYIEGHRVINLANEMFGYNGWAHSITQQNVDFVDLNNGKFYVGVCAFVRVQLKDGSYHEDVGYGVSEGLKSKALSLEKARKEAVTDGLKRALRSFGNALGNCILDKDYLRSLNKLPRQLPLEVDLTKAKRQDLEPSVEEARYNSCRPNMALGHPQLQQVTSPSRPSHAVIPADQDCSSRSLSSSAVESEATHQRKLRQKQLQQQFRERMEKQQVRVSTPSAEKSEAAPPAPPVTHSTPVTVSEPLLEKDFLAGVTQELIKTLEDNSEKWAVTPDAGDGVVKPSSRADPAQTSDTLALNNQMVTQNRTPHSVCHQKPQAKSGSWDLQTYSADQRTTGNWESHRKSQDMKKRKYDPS
Alpha interfer: AlphaScreen signal interference counter-screen hit | 530 compounds, 45% hits | shares compounds with AF4-AF9 inh | AC50, µM (highest dose often 12 µM) | signal luminescence; cut-off not given, nearly all actives have AC50 up to about 14 µM
Large screens that a line does not name were inactive (follow-up assays come after a bar, where shown); ! = not confirmed by another sample.

COc1cccc(CNc2ccc3[nH]c(=O)[nH]c3c2)c1OCc1ccccc1F	AF4-AF9 inh 40.8 | Alpha interfer inactive
COc1ccc(-c2ccc3c(c2)[C@@H]2[C@@H](CCN2C(=O)c2ccncc2)[C@@H](CO)N3C)cc1	none
Cc1ccc(NC(=S)N/N=C/c2ccc([N+](=O)[O-])s2)cc1	AF4-AF9 inh inconclusive | Alpha interfer inactive
C[C@H](CO)N1C[C@H](C)[C@@H](CN(C)S(C)(=O)=O)Oc2ncc(C3=CCCC3)cc2C1=O	none
CN(C(=O)c1ccc(NC(=O)Cc2ccc(NC(=O)C3CCN(C(=O)c4ccccc4)CC3)cc2)cc1)C1CC1	DENV2 CPE rescue inconclusive, AF4-AF9 inh 37.5 | Alpha interfer inactive
Cc1cccc(-n2ncc3c(N)ncnc32)c1	none (no result: DENV2 CPE rescue, AF4-AF9 inh, FGF22 binding)
O=C(N/N=C/c1ccccc1O)c1ccc2c(c1)OCO2	none
CCOc1ccc(/C=N/Nc2cc(N3CCOCC3)ncn2)c(O)c1	DENV2 CPE rescue inconclusive, AF4-AF9 inh 32.2 | Alpha interfer 14.1µM
C(=C\c1ccncc1)/c1ccncc1	none (no result: ERAP1 HTS inh) | Alpha interfer inactive
O=C(COc1ccc2ccc(=O)oc2c1)Nc1ccc(CCO)cc1	none
Cc1ccc2c(c1)[C@@H]1CN(C)CC[C@@H]1N2S(=O)(=O)c1ccc([N+](=O)[O-])cc1	none (no result: DENV2 CPE rescue)
CC(C)CC#Cc1ccc2c(c1)O[C@H](CN(C)S(=O)(=O)c1cccc(F)c1)[C@H](C)CN([C@@H](C)CO)S2(=O)=O	none
COc1ccccc1N1CCN(/N=C/C=C\c2ccccc2[N+](=O)[O-])CC1	AF4-AF9 inh 51.0 (no result: FGF22 binding) | Alpha interfer inactive
CCN(CC)c1ccc(N=C2C(=O)Nc3ccccc32)cc1	AF4-AF9 inh 57.3 | Alpha interfer 12µM
COC(=O)c1ccc(COc2ccccc2/C=C(\C#N)C(=O)Nc2c(C)cc(C)cc2C)cc1	none
COC(=O)c1ccc2nc(C)cc(Nc3ccc(N(C)C)cc3)c2c1	AF4-AF9 inh 31.5 | Alpha interfer inactive
C[C@H]1CN([C@@H](C)CO)C(=O)c2cc(C#CCN(C)C)cnc2O[C@@H]1CN(C)Cc1ccc(F)cc1	none
Nc1ccccc1Nc1cc(-c2ccccc2)nn1-c1cccc(Cl)c1	DENV2 CPE rescue 20.3, AF4-AF9 inh 31.4 | Alpha interfer inactive
CCS(=O)(=O)NCC[C@H]1CC[C@H](NC(=O)C2CCC2)[C@@H](CO)O1	none
CN(C)c1ccc(NC2=C(Cl)C(=O)c3ccccc3C2=O)cc1	AF4-AF9 inh 63.8 | Alpha interfer 1.92µM
COc1ccc(CN(C)C[C@@H]2Oc3c(NC(=O)CCCCCC(=O)Nc4ccccc4N)cccc3C(=O)N([C@@H](C)CO)C[C@H]2C)cc1	none
COc1cc(OC)c2c(-c3ccccc3)cc(=O)oc2c1C(CCN1CCCC1)c1ccc2c(c1)OCO2 (stereo not drawn)	AF4-AF9 inh 29.3 | Alpha interfer inactive
COc1cccc(S(=O)(=O)N(C)C[C@@H]2Oc3cc(C#CCC(C)C)ccc3S(=O)(=O)N([C@H](C)CO)C[C@H]2C)c1	none
CCOc1ccc(NCc2cccn2-c2nnc(N3CCC(C(=O)NCCCN4C(C)CCCC4C)CC3)s2)cc1 (stereo not drawn)	AF4-AF9 inh 50.5, RAD52 anneal inh 64.4 | Alpha interfer 11.2µM
CN(C)CC(=O)N1CC[C@@H]2[C@H]1c1cc(-c3ccccc3)ccc1N(C)[C@H]2CO	none
Oc1c(C(c2ccccc2Cl)N2CCCC2)ccc2cccnc12 (stereo not drawn)	AF4-AF9 inh 90.6 | Alpha interfer 2.15µM
Cc1ccc2c(c1)C1CN(C)CCC1N2Sc1ccccc1[N+](=O)[O-] (stereo not drawn)	AF4-AF9 inh 35.4 | Alpha interfer 9.3µM
COc1ccc(N2CCN(c3cc(C)nc4ccc(OC)cc34)CC2)cc1	AF4-AF9 inh 33.7 | Alpha interfer inactive
CC(C)N1C(=O)/C(=C\c2nc3ccccc3c(=O)[nH]2)c2ccccc21	AF4-AF9 inh 26.2 | Alpha interfer inactive
CN(C)c1ccnc2c[cH-]cc12.[Fe].c1ccc(-[c-]2[c-](-c3ccccc3)[c-](-c3ccccc3)[c-](-c3ccccc3)[c-]2-c2ccccc2)cc1 (stereo not drawn)	AF4-AF9 inh 28.7! | Alpha interfer inactive
Oc1cccc(C(Nc2nccs2)c2ccc3cccnc3c2O)c1 (stereo not drawn)	AF4-AF9 inh 48.6 | Alpha interfer 3.33µM
COc1ccccc1N1CCN(/N=C/c2cccc(Cl)c2)CC1	AF4-AF9 inh 26.7 | Alpha interfer inactive
C[C@@H]1CCCCO[C@@H](CN(C)C(=O)c2ccccc2)[C@H](C)CN([C@H](C)CO)C(=O)c2cc(NC(=O)Nc3ccc(C(F)(F)F)cc3)ccc2O1	none
CC1C/C(=C/c2cccs2)C(=O)/C(=C/c2cccs2)C1 (stereo not drawn)	AF4-AF9 inh inconclusive | Alpha interfer inactive
COCC(=O)N1CC2(C1)[C@@H](c1ccccc1)[C@H](CO)N2C(=O)c1cccnc1	none
CCN(CC)CCNC(=O)c1ccc(NC(=O)c2cccc(S(=O)(=O)N3c4ccccc4CC3C)c2)cc1 (stereo not drawn)	AF4-AF9 inh 30.6 | Alpha interfer inactive
COc1cccc(CN(C)C[C@H]2OCc3ccccc3-c3c(n(C)c4ccccc34)C(=O)N([C@@H](C)CO)C[C@H]2C)c1	none
CN1CCN(C(c2ccccn2)c2cc(Cl)c3cccnc3c2O)CC1 (stereo not drawn)	AF4-AF9 inh 39.2 | Alpha interfer inactive
C/C=C/c1cnc2c(c1)C(=O)N([C@@H](C)CO)C[C@@H](C)[C@H](CN(C)C(=O)c1cccc(F)c1)O2	none (no result: ERAP1 HTS inh)
O=C(C[C@H]1CC[C@@H](NC(=O)Nc2ccccc2F)[C@@H](CO)O1)NCc1ccc(F)cc1	none (no result: FGF22 binding)
CN1CCN(C(c2ccc(C(F)(F)F)cc2)c2ccc3cccnc3c2O)CC1 (stereo not drawn)	AF4-AF9 inh 85.4 | Alpha interfer 2.42µM
COc1cc(OC)c2c(-c3ccccc3)cc(=O)oc2c1C(CCN1CCCC(C)C1)c1ccc(N(C)C)cc1 (stereo not drawn)	AF4-AF9 inh 67.0 | Alpha interfer 3µM
O=c1[nH]c(CN2CCN(C/C=C/c3ccccc3)CC2)nc2ccccc12	none
O=c1c2ccccc2sn1-c1cccc(Cl)c1	none (no result: ERAP1 HTS inh)
CN(C)C(=O)[C@@H]1[C@@H](CO)[C@@H]2Cn3c(ccc(C4=CCCCC4)c3=O)[C@@H]2N1C(=O)c1ccccc1F	none
CCC(=O)N1CC2(C1)[C@H](c1ccccc1)[C@@H](CO)N2Cc1ccccc1OC	none
COc1cccc(NC(=O)N(C)C[C@@H]2Oc3ncc(C#Cc4ccncc4)cc3C(=O)N([C@H](C)CO)C[C@H]2C)c1	none
O=[N+]([O-])c1ccc(N=Nc2c(Cl)cc(O)cc2Cl)cc1	AF4-AF9 inh 51.6 | Alpha interfer 14.1µM
COCC(=O)N1CC2(CN(Cc3ccccc3Cl)C2)c2c([nH]c3cc(OC)ccc23)[C@@H]1CO	none (no result: ERAP1 HTS inh, RAD52 anneal inh)
Cc1ccc2c(c1)sc(=NC(=O)C1CC1)n2C	none
